Experimental data taken from the supplement of paper PMC10849652.
Of roughly 7,900 targets only a part is listed; those with a hit were picked by preference. About 0.6% of all pairs of compound and target were hits. Values without a mark were called inactive.

Tests used:
Test in all cases: log2 fold change, soluble protein after heating vs DMSO (PISA); higher = thermal stabilisation; K562 cells, 10 uM, 30 min; active = over 0.2 and 3.5 SD of the protein, either way, in both replicates (recomputed)
[1] = compound: NC(=O)Nc1cc(-c2cccc(F)c2)sc1C(=O)N[C@H]1CCCNC1
How it was run: (§1)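 K562 cells (2×10^6 cells/mL) were treated with 10 μM compound for 30 min, and aliquots were heated for 3 min over 48°C-58°C. Pooled aliquots were extracted in PBS with 0.5% NP-40 at 4°C, and the supernatant after 21,000xg for 90 min was measured by TMTpro 16plex LC-MS/MS with channel sums equalised. Reported thermal stability, relative to control samples and from duplicates, is a log2 fold change.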

[2] = compound: NC(=O)c1cnc(N[C@@H]2CCCC[C@@H]2N)nc1Nc1cccc(-n2nccn2)c1
How it was run: as §1

[3] = compound: NC1(c2ccc(-c3nc4ccn5c(=O)[nH]nc5c4cc3-c3ccccc3)cc2)CCC1
How it was run: as §1

[4] = compound: NCC(=O)Nc1ccc(-n2nc(C(F)(F)F)cc2-c2ccc3c(ccc4ccccc43)c2)cc1
How it was run: as §1

entinostat = compound: Nc1ccccc1NC(=O)c1ccc(CNC(=O)OCc2cccnc2)cc1 [entinostat]
How it was run: as §1

vorinostat = compound: O=C(CCCCCCC(=O)Nc1ccccc1)NO [vorinostat]
How it was run: as §1

citarinostat = compound: O=C(CCCCCCNC(=O)c1cnc(N(c2ccccc2)c2ccccc2Cl)nc1)NO [citarinostat]
How it was run: as §1

silmitasertib = compound: O=C(O)c1ccc2c(c1)nc(Nc1cccc(Cl)c1)c1ccncc12 [silmitasertib]
How it was run: as §1

[5] = compound: O=C1NC(=O)C(c2cnc3ccccn23)=C1c1cn2c3c(cc(F)cc13)CN(C(=O)N1CCCCC1)CC2
How it was run: as §1

[6] = compound: c1cc(OCCN2CCCCC2)cc(-c2n[nH]c3ccc(-c4nnc[nH]4)cc23)c1
How it was run: as §1

entospletinib = compound: c1cn2cc(-c3ccc4cn[nH]c4c3)nc(Nc3ccc(N4CCOCC4)cc3)c2n1 [entospletinib]
How it was run: as §1

Sequence of UniProt P40425 (P40425 whole entry, looked up): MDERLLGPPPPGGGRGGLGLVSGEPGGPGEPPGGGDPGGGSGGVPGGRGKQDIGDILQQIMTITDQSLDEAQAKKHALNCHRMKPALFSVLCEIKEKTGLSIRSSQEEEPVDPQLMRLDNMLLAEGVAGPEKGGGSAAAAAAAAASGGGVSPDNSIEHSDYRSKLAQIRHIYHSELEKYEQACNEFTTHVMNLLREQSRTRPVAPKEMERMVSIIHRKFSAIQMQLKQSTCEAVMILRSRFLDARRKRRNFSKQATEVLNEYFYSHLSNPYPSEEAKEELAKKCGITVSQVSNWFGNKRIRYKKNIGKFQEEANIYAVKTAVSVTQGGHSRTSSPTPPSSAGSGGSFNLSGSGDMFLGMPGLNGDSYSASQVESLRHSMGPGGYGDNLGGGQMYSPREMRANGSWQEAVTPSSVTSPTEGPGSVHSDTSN
Sequence of UniProt Q8WXF1 (Q8WXF1 whole entry, looked up): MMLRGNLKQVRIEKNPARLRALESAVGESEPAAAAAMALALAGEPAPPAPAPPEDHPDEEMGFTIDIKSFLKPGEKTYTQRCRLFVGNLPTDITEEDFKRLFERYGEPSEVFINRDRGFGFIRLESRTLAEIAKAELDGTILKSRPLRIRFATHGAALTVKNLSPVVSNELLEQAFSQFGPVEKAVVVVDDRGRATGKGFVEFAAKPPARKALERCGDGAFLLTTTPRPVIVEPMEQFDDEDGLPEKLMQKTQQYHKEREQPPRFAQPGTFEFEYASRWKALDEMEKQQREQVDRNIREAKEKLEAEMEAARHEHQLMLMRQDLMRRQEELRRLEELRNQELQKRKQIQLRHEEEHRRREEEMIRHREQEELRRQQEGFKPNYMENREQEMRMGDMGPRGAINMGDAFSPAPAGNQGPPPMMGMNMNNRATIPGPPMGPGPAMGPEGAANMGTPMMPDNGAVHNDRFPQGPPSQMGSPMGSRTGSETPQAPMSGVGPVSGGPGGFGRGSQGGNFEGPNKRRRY
Sequence of UniProt Q16822 (Q16822 whole entry, looked up): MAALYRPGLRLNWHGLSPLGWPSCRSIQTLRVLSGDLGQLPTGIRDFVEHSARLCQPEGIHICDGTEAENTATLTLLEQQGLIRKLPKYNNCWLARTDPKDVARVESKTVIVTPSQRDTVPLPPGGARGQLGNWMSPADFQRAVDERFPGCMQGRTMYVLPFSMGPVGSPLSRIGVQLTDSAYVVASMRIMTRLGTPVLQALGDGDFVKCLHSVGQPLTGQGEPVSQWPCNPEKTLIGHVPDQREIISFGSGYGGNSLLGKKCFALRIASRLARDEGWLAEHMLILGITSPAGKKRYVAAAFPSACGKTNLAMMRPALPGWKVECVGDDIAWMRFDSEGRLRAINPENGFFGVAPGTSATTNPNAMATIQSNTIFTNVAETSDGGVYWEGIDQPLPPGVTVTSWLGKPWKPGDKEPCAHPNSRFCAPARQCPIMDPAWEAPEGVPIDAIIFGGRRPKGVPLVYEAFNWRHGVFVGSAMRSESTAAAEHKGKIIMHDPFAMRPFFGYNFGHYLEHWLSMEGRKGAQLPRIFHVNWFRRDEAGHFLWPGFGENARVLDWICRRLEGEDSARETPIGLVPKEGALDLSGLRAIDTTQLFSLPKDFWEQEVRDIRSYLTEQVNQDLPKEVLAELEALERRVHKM
Sequence of UniProt O15067 (O15067 whole entry, looked up): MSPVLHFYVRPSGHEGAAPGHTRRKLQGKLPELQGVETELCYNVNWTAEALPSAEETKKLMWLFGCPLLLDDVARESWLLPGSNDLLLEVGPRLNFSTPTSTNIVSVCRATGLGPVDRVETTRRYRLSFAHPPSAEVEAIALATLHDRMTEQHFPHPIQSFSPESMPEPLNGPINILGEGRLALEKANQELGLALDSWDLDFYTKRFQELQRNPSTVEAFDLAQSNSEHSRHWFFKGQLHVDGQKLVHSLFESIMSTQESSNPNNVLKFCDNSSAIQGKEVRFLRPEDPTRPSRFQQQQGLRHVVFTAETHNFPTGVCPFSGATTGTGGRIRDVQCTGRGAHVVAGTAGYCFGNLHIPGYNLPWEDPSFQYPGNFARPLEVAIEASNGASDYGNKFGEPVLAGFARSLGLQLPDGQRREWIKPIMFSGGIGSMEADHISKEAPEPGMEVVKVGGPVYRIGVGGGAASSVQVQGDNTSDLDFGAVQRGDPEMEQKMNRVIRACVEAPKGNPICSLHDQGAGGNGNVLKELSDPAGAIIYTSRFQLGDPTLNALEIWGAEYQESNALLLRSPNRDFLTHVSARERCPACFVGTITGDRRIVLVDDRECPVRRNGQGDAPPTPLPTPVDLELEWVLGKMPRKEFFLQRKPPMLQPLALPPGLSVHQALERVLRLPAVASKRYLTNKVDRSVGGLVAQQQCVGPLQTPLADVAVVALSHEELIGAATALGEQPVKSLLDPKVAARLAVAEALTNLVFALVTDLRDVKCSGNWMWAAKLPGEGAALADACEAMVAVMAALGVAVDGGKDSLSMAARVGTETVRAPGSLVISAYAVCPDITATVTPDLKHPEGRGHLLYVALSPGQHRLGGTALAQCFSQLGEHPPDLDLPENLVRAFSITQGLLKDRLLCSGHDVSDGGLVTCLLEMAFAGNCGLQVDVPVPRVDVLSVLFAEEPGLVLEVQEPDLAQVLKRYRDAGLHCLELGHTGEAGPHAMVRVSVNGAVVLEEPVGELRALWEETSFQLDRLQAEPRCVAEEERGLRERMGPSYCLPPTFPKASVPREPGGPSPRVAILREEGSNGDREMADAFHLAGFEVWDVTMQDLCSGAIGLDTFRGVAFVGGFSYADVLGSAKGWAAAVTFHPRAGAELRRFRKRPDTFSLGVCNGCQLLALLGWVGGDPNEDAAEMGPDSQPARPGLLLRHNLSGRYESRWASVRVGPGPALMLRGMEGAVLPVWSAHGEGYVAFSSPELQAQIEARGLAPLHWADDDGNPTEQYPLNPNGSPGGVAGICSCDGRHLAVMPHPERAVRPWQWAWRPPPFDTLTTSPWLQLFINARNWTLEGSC
Sequence of UniProt Q8NCC3 (Q8NCC3 whole entry, looked up): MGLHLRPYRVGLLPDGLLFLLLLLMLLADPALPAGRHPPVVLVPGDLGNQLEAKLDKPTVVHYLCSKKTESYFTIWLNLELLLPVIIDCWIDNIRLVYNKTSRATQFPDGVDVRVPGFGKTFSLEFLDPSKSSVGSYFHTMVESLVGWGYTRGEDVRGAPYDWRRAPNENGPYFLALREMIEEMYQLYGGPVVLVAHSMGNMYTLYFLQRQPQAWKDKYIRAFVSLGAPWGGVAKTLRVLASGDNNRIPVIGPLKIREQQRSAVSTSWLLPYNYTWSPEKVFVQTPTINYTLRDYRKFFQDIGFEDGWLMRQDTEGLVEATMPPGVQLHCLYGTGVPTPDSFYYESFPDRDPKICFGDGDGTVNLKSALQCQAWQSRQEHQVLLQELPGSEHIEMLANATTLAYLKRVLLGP
Sequence of UniProt Q8TCG2 (Q8TCG2 whole entry, looked up): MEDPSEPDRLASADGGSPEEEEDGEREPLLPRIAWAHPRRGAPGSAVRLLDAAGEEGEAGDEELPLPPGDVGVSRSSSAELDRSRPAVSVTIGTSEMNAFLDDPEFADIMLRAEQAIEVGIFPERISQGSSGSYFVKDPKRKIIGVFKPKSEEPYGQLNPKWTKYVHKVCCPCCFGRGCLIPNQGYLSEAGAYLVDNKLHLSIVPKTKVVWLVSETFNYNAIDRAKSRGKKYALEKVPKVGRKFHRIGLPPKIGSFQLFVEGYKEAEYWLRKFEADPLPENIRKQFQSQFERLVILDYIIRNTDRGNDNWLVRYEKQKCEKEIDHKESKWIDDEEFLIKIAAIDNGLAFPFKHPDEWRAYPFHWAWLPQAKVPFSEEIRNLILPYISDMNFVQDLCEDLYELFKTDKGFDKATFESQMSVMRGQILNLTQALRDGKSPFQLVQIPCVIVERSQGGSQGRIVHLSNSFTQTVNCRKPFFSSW
Sequence of UniProt Q15121 (Q15121 whole entry, looked up): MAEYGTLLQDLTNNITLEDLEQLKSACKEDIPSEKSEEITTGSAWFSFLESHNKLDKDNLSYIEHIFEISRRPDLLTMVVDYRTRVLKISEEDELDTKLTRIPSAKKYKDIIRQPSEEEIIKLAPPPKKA
Sequence of UniProt Q8TAP8 (Q8TAP8 whole entry, looked up): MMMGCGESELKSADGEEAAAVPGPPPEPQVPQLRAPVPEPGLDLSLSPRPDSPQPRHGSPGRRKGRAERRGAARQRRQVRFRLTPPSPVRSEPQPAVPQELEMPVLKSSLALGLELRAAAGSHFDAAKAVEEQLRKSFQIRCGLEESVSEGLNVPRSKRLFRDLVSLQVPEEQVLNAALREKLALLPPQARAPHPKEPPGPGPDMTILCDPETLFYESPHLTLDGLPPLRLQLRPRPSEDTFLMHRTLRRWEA

Target	log2 fold change [1]	log2 fold change [2]	log2 fold change [3]	log2 fold change [4]	log2 fold change (entinostat)	log2 fold change (vorinostat)	log2 fold change (citarinostat)	log2 fold change (silmitasertib)	log2 fold change [5]	log2 fold change [6]	log2 fold change (entospletinib)
POMK (UniProt Q9H5K3)	0	0.058	-0.173	-0.044	0.045	0.04	0.105	0.101	0.017	-0.303	-0.293 (active)
PTRHD1 (UniProt Q6GMV3)	-0.02	0.037	-0.009	0.03	0.095	-0.099	0.026	-0.006	-0.065	-0.006	0.064
PCK2 (UniProt Q16822)	0	0	-0.029	-0.013	0.005	0.004	0.013	-0.025	-0.148	-0.032	-0.057
PRPF3 (UniProt O43395)	0.026	-0.029	-0.099	-0.077	0.064	0.128	0.194	-0.014	-0.063	0	-0.08
PPP1R35 (UniProt Q8TAP8)	0.054	-0.004	-0.037	-0.002	-0.06	-0.089	-0.058	0.003	0.002	-0.001	-0.04
PDCD2L (UniProt Q9BRP1)	0.058	1.21 (active)	-0.018	-0.101	0.036	0.023	0.06	0	-0.092	-0.001	-0.012
PEA15 isoform 2 (UniProt Q15121)	0.021	-0.118	-0.103	0.016	0.075	-0.009	0.049	0.045	-0.067	-0.209	0.009
PI4K2B (UniProt Q8TCG2)	0.092	0.704 (active)	-0.08	-0.069	0.066	-0.021	0.075	0.051		0.111	-0.005
PFAS (UniProt O15067)	0.06	-0.075	-0.012	-0.054	0.134	0.042	0.049	-0.119	-0.052	0.142	-0.399 (active)
POLR3D (UniProt P05423)	-0.061	1.51 (active)	-0.115	-0.028	0.03	0.158		0.078	0.032		
PSMD9 (UniProt O00233)	0.041	0.017	0.022	0.072	0.017	0.086	0.029	-0.013	-0.027	0.005	-0.034
PLA2G15 (UniProt Q8NCC3)	0.06	-0.042	-0.023	0.001	0.056	0.073	0.279 (active)	0.076	-0.074	-0.008	-0.063
QRICH1 (UniProt Q2TAL8)	-0.043	-0.119	-0.137	-0.093	0.168		0.11	0.047	-0.276	0.027	-0.054
PNPLA4 (UniProt P41247)	0	-0.118	-0.357	0.131	-0.093		0.602	0.012		-0.071	0.003
PSPC1 (UniProt Q8WXF1)	-0.001	-0.039	0.021	-0.027	-0.014	0.14	0.067	-0.032	-0.074	-0.057	0.034
PDIK1L (UniProt Q8N165)	0.566 (active)	-0.025	-0.075	-0.225	-0.094		0.016	0.035	0.019	-0.162	0.06
PMVK (UniProt Q15126)	-0.04	-0.001	-0.114	0.29	-0.08	-0.134		0.065	0.048		
PUM1 isoform 3 (UniProt Q14671)	0	-0.032	-0.082	-0.015	0.034	0.108	-0.008	0.01	-0.028	-0.007	0.045
POLR2M (UniProt Q6EEV4)	0.027	-0.09	-0.065	-0.056	-0.148		0.029	0.03	-0.122	-0.009	0.056
PDCD6IP (UniProt Q8WUM4)	-0.055	-0.1	-0.186	-0.103	0.149	0.186	0.113	0.094	-0.009	0	0.023
PTK2B (UniProt Q14289)	0.076	0.091	-0.13	-0.092	0.128	0.011		0.054	0.072		
PNN (UniProt Q9H307)	-0.018	-0.24	0.053		0.021	0.045	-0.077	-0.124	0.106	-0.446 (active)	0.172
PLSCR1 (UniProt O15162)	-0.092	-0.005	-0.111	-0.068	-0.212	-0.082	0.05	0.022	-0.081	-0.096	-0.045
PPP4R3B (UniProt Q5MIZ7)	-0.068	-0.082	-0.069	-0.079	0.047	0.089	0.086	0.077	-0.1	0.087	-0.064
PSMC5 (UniProt P62195)	0.034	-0.001	0.007	0.054	-0.021	-0.004	-0.021	-0.005	0.063	-0.075	0.005
PIK3C3 (UniProt Q8NEB9)	0.068	0.117	-0.018	-0.015	-0.03	-0.038	-0.038	0.051	0.078	-0.041	0.039
PBX2 (UniProt P40425)	0.089	-0.016	-0.203	-0.065	0.058	0.196		0.003	-0.168		
PRKCG (UniProt P05129)	-0.064	-0.043	-0.086	0.068	0.117	0.109	0.193	0.062	-0.229	0.082	0.044
